The values that follow come from PubChem BioAssay (EPA / NIEHS).

What is called AC50 is the midpoint of the concentration-response curve, whichever way the signal moves.

Holding throughout (conditions): mRNA level, 48 h; actives raise or lower the signal
Read-out in assay [1]: Bcl-2 (BAD) gene, BAD (gene 572)
The assay is described as follows: LTEA_HepaRG_BAD: Life Technologies and Expression Analysis (LTEA) Assay for Bcl-2 (BAD) gene using HepaRG (AID 2283469). In a few lines:
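HepaRG, 48 h exposure, 8-pt half-log curve from 100 uM in 0.5% DMSO, duplicates. Readout: TaqMan qRT-PCR for BAD mRNA, housekeeping-normalised (ACTB/GAPDH/POLR2A); gain or loss fitted against DMSO baseline.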

Read-out in assay [2]: Bcl-2 (BAX) gene, BAX (gene 581)
Kind of assay: LTEA_HepaRG_BAX: Life Technologies and Expression Analysis (LTEA) Assay for Bcl-2 (BAX) gene using HepaRG (AID 2283470). In a few lines: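 qRT-PCR read-out of BAX mRNA, normalized to three housekeeping genes, after 48 h chemical exposure of human HepaRG cells in serum-free induction medium; eight-point half-log series, top 100 uM, 0.5% DMSO vehicle; bidirectional fit versus DMSO.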

Read-out in assay [3]: adenosine kinase (ADK) gene, ADK (gene 132)
The assay is described as follows: LTEA_HepaRG_ADK: Life Technologies and Expression Analysis (LTEA) Assay for adenosine kinase (ADK) gene using HepaRG (AID 2283471). An outline of the steps:
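ADK expression quantified by qRT-PCR, normalised to three housekeeping genes, after 48 h exposure of HepaRG cells to eight concentrations (top 100 uM, half-log steps, duplicate, 0.5% DMSO). Up- or down-regulation fitted relative to vehicle.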

Read-out in assay [4]: Alpha-fetoprotein (AFP) gene, AFP (gene 174)
Kind of assay: LTEA_HepaRG_AFP: Life Technologies and Expression Analysis (LTEA) Assay for Alpha-fetoprotein (AFP) gene using HepaRG (AID 2283472). An outline of the steps:
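qRT-PCR (Fluidigm TaqMan) readout of AFP transcript, normalized to three housekeeping genes, fitted bidirectionally against 0.5% DMSO baseline. HepaRG cells received chemicals for 48 h in serum-free induction medium, top concentration 100 uM, half-log steps.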

Read-out in the next assay: BCL2L11 (gene 10018)
Kind of assay: LTEA_HepaRG_BCL2L11: Life Technologies and Expression Analysis (LTEA) Assay for Bcl-2 (BCL2L11) gene using HepaRG (AID 2283473). In a few lines:
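BCL2L11 transcript levels are measured by Fluidigm qRT-PCR, normalized to three housekeeping genes. HepaRG cultures were plated 48 h, then treated 48 h with test chemical (top 100 uM, half-log, 0.5% DMSO vehicle); curves were fitted bidirectionally against DMSO.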

Read-out in assay [5]: Apolipoprotein A-V (APOA5) gene, APOA5 (gene 116519)
Kind of assay: LTEA_HepaRG_APOA5: Life Technologies and Expression Analysis (LTEA) Assay for Apolipoprotein A-V (APOA5) gene using HepaRG (AID 2283474). An outline of the steps:
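APOA5 transcript levels were quantified by qRT-PCR, normalized to three housekeeping genes, after 48 h chemical treatment of HepaRG cells (8 points, 100 uM maximum, half-log steps, 0.5% DMSO). Curves fitted in both directions against vehicle.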

Read-out in assay [6]: Apoptosis regulator Bcl-2 (Homo sapiens) (UniProt P10415)
Kind of assay: LTEA_HepaRG_BCL2: Life Technologies and Expression Analysis (LTEA) Assay for Bcl-2 gene using HepaRG (AID 2283475). An outline of the steps:
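qRT-PCR read-out (Fluidigm TaqMan) of BCL2 transcript, normalised to three housekeeping genes, after 48 h chemical exposure of HepaRG cells; 8-point half-log series, top 100 uM, 0.5% DMSO vehicle. Gain or loss of signal fitted relative to DMSO baseline.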

Read-out in assay [7]: Bcl-2 (BID) gene, BID (gene 637)
Kind of assay: LTEA_HepaRG_BID: Life Technologies and Expression Analysis (LTEA) Assay for Bcl-2 (BID) gene using HepaRG (AID 2283476). In a few lines:
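HepaRG, 48 h exposure, 8-pt half-log series, top 100 uM, 0.5% DMSO vehicle, duplicates. Readout: BID mRNA by TaqMan qRT-PCR; housekeeping-normalized; bidirectional curve fit vs DMSO baseline.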

Read-out in a further assay: Caspase-3 (Homo sapiens) (UniProt P42574)
Kind of assay: LTEA_HepaRG_CASP3: Life Technologies and Expression Analysis (LTEA) Assay for cysteine-aspartic acid protease (CASP3) using HepaRG (AID 2283477). An outline of the steps:
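Expression of CASP3 was quantified by TaqMan qRT-PCR against three housekeeping genes (ACTB, GAPDH, POLR2A), bidirectionally versus 0.5% DMSO. HepaRG cultures received compounds in duplicate, top 100 uM with half-log steps, for 48 h in serum-free induction medium.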

Read-out in assay [8]: Cytochrome P450 (CYP24A1), CYP24A1 (gene 1591)
Kind of assay: LTEA_HepaRG_CYP24A1: Life Technologies and Expression Analysis (LTEA) Assay for Cytochrome P450 (CYP24A1) using HepaRG (AID 2283478). In a few lines:
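mRNA of CYP24A1 quantified by TaqMan qRT-PCR (ACTB/GAPDH/POLR2A normalization) after 48 h chemical exposure of HepaRG cells, top concentration 100 uM, half-log steps, 0.5% DMSO vehicle, duplicates. Curves fitted bidirectionally against DMSO baseline.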

Read-out in assay [9]: Cytochrome P450 (CYP1A2), CYP1A2 (gene 1544)
The assay is described as follows: LTEA_HepaRG_CYP1A2: Life Technologies and Expression Analysis (LTEA) Assay for Cytochrome P450 (CYP1A2) using HepaRG (AID 2283479). An outline of the steps: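 CYP1A2 transcript measured by TaqMan qRT-PCR against three housekeeping genes after 48-hour chemical exposure of HepaRG cells. Eight-point half-log series topping at 100 uM in 0.5% DMSO, duplicates; gain or loss fitted relative to vehicle.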

Read-out in assay [10]: Cytochrome P450 2C19 (Homo sapiens) (UniProt P33261)
Kind of assay: LTEA_HepaRG_CYP2C19: Life Technologies and Expression Analysis (LTEA) Assay for CYP2C19 using HepaRG (AID 2283482). An outline of the steps: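 CYP2C19 transcript levels by qRT-PCR, normalized to three housekeeping genes, in HepaRG cells after 48 h chemical exposure. Eight-point half-log series topping at 100 uM, 0.5% DMSO vehicle. Increases and decreases both fitted against DMSO.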

Read-out in the next assay: CYP2C8 (gene 1558)
Kind of assay: LTEA_HepaRG_CYP2C8: Life Technologies and Expression Analysis (LTEA) Assay for CYP2C8 using HepaRG (AID 2283483). In a few lines: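 HepaRG (human liver line), 48 h chemical exposure, 8-pt half-log series from 100 uM, 0.5% DMSO vehicle. Readout: CYP2C8 transcript by qRT-PCR, housekeeping-normalized. Bidirectional fit vs DMSO baseline.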

Read-out in the next assay: CYP2C9 (gene 1559)
The assay is described as follows: LTEA_HepaRG_CYP2C9: Life Technologies and Expression Analysis (LTEA) Assay for CYP2C9 using HepaRG (AID 2283484). An outline of the steps:
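HepaRG, 48 h dosing, 8-pt half-log series, top 100 uM, 0.5% DMSO vehicle. Read-out: CYP2C9 transcript by TaqMan qRT-PCR, housekeeping-normalized (ACTB/GAPDH/POLR2A). Gain or loss fitted vs DMSO baseline.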

Read-out in another assay: CYP2E1 (gene 1571)
The assay is described as follows: LTEA_HepaRG_CYP2E1: Life Technologies and Expression Analysis (LTEA) Assay for CYP2E1 using HepaRG (AID 2283485). In a few lines: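 CYP2E1 transcript was measured by TaqMan qRT-PCR in human HepaRG cultures after 48 h chemical exposure (top 100 uM, half-log steps, 0.5% DMSO vehicle). Housekeeping-gene normalization; gain or loss fitted relative to DMSO baseline.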

Read-out in a further assay: CYP4A11 (gene 1579)
Kind of assay: LTEA_HepaRG_CYP4A11: Life Technologies and Expression Analysis (LTEA) Assay for CYP4A11 using HepaRG (AID 2283486). An outline of the steps: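 Readout is CYP4A11 transcript level by qRT-PCR, normalized to three housekeeping genes and fitted bidirectionally against 0.5% DMSO. Human HepaRG cells were treated 48 h, in duplicate, with an 8-point half-log series topping at 100 uM.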

Read-out in assay [11]: Cytochrome P450 3A4 (Homo sapiens) (UniProt P08684)
The assay is described as follows: LTEA_HepaRG_CYP3A4: Life Technologies and Expression Analysis (LTEA) Assay for CYP3A4 using HepaRG (AID 2283487). An outline of the steps:
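Differentiated HepaRG cells, plated 48 h, then dosed 48 h in serum-free induction medium with 0.5% DMSO, 8 half-log concentrations up to 100 uM, duplicate. CYP3A4 mRNA by qRT-PCR, normalized to ACTB/GAPDH/POLR2A; bidirectional fit versus DMSO.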

Read-out in assay [12]: DNA damage-inducible transcript 3 (DDIT3), DDIT3 (gene 1649)
Kind of assay: LTEA_HepaRG_DDIT3: Life Technologies and Expression Analysis (LTEA) Assay for DNA damage-inducible transcript 3 (DDIT3) using HepaRG (AID 2283488). An outline of the steps:
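qRT-PCR readout (Fluidigm TaqMan), housekeeping-normalized to ACTB, GAPDH, POLR2A. HepaRG cells, 48 h exposure, 8-point half-log series from 100 uM in 0.5% DMSO, duplicates. Gain or loss of signal fitted against DMSO baseline.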

Read-out in assay [13]: cysteine-aspartic acid protease (CASP8), CASP8 (gene 841)
Kind of assay: LTEA_HepaRG_CASP8: Life Technologies and Expression Analysis (LTEA) Assay for cysteine-aspartic acid protease (CASP8) using HepaRG (AID 2283480). In a few lines:
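qRT-PCR readout of CASP8 mRNA, normalized to three housekeeping genes, after 48 h chemical exposure of HepaRG cells; 8-point half-log series, top 100 uM, 0.5% DMSO vehicle. Bidirectional curve fitting against DMSO baseline.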

Read-out in assay [14]: Cytochrome P450 (CYP2B6), CYP2B6 (gene 1555)
Kind of assay: LTEA_HepaRG_CYP2B6: Life Technologies and Expression Analysis (LTEA) Assay for Cytochrome P450 (CYP2B6) using HepaRG (AID 2283481). In a few lines: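 CYP2B6 transcript level quantified by qRT-PCR against three housekeeping genes, fitted bidirectionally relative to DMSO. HepaRG cultures received chemicals for 48 h, 8-point half-log series from 100 uM in 0.5% DMSO, duplicate wells, serum-free induction medium.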

Active and inactive are the calls of the source. Rule for the calls: active = hit-call score of the fitted dose curve at least 0.9, where 1 is the maximum; inactive = score below 0.9.

Apoptosis regulator Bcl-2 (Homo sapiens), sequence (P10415 whole entry, looked up): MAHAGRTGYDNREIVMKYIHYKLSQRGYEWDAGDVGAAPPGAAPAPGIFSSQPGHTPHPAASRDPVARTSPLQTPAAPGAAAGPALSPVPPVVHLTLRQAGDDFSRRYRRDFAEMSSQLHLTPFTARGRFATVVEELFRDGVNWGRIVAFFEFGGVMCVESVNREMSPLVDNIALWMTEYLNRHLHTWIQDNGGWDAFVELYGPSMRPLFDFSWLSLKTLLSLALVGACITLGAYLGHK
Cytochrome P450 3A4 (Homo sapiens), sequence (P08684 whole entry, looked up): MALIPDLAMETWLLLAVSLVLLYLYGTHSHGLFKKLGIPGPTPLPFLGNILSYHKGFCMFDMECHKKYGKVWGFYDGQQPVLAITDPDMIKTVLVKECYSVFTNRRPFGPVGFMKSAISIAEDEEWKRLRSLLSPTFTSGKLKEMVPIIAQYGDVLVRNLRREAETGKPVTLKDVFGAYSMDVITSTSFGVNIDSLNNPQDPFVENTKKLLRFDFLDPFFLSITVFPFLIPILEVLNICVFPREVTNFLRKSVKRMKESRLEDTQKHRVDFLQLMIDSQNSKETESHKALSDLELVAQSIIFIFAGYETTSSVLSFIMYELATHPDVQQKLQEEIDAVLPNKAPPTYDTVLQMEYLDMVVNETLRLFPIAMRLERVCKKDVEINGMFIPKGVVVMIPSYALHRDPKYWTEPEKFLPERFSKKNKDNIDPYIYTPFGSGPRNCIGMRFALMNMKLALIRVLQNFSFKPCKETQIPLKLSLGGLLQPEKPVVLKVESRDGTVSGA
Cytochrome P450 2C19 (Homo sapiens), sequence (P33261 whole entry, looked up): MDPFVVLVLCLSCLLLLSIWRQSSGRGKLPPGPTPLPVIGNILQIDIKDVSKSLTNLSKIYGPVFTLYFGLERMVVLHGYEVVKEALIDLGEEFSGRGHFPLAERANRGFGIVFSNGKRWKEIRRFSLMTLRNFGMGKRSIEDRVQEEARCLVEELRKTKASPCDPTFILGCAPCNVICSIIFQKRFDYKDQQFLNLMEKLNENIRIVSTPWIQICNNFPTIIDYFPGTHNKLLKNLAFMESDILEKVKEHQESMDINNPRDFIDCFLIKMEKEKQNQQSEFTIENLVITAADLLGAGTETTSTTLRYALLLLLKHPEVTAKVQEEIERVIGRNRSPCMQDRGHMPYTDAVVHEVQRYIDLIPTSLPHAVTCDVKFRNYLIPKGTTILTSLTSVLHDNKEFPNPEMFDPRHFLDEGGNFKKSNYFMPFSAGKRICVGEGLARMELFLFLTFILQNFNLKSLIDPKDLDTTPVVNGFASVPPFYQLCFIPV
Caspase-3 (Homo sapiens), sequence (P42574 whole entry, looked up): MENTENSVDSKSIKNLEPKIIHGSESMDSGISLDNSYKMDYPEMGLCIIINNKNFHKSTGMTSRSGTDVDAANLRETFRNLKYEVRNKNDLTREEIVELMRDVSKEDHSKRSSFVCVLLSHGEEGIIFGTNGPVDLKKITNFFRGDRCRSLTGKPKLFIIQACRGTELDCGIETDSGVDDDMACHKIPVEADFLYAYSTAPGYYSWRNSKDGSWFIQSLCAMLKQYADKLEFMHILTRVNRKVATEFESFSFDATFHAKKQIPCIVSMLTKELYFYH

As to `Cc1nc(-c2ccc3c(c2)CCN(CCC2CCC(NC(=O)/C=C/c4ccc(F)cc4)CC2)CC3)no1` (stereo unspecified), the outcome (in assay [1]; in assay [2]; in assay [3]; in assay [4]; in the assay with BCL2L11 (gene 10018); in assay [5]) was inactive. The result (in [6]; in assay [7]; in the assay with Caspase-3 (Homo sapiens); in [8]; in [9]; in [10]) was inactive. Besides, the molecule was called inactive (in the assay with CYP2C8 (gene 1558); in the assay with CYP2C9 (gene 1559); with CYP2E1 (gene 1571); in the assay with CYP4A11 (gene 1579); in assay [11]; in [12]).
As to `O=[N+]([O-])C(CO)(CO)CO`, the call in assay [1], in assay [2], in assay [3], in assay [4], in [5] and in assay [6] was inactive. In addition, the call (in assay [7]; with Caspase-3 (Homo sapiens); in assay [8]; in assay [13]; in [14]; in [10]) was inactive. In addition, the molecule was called inactive (in the assay with CYP2C8 (gene 1558); in the assay with CYP2E1 (gene 1571); with CYP4A11 (gene 1579); in assay [11]; in assay [12]). The half-maximal activity concentration (AC50) in assay [9] is 28.6 µM (active).
In the case of `COc1ccc2c(c1)c(CC(=O)O)c(C)n2C(=O)c1ccc(Cl)cc1`, the molecule was classed as inactive in assay [1], in assay [2], in [3], in assay [4], in assay [5] and in [6]. Also, the molecule was called inactive (in assay [7]; in the assay with Caspase-3 (Homo sapiens); in assay [8]; in assay [9]; in [13]; in assay [14]). Moreover, the result (in assay [10]; with CYP2C8 (gene 1558); in the assay with CYP4A11 (gene 1579); in assay [11]; in [12]) was inactive. Besides, the AC50 with CYP2E1 (gene 1571) was 21.3 µM (active).
As for `C1CCC(SSC2CCCCC2)CC1`, the result (in [1]; in assay [2]; in [3]; in assay [4]; with BCL2L11 (gene 10018); in [5]) was inactive. Also, the molecule was called inactive (in [6]; in assay [7]; with Caspase-3 (Homo sapiens); in assay [8]; in assay [9]; in [10]). The molecule was called inactive (in the assay with CYP2C8 (gene 1558); with CYP2E1 (gene 1571); with CYP4A11 (gene 1579); in [11]; in assay [12]).
